# Residue numbers refer to the chain shown, from its start.
# Key:
# Assay in all cases: yeast three-hybrid, YBZ-1, SC-Leu-His + 0.5 mM 3-AT, 4 days
# Details in all cases: tags: N-Gal4 AD-HA kept; label: inside an RPR1-promoter hybrid RNA with tandem MS2 sites; ssRNA
# PUM1 PUF domain R8-KWN = PUM1 PUF domain R8-KWN (Homo sapiens, UniProt Q14671 828-1176, N1122K;Y1123W;Q1126N)
# How it was run: (§1)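 A centromeric plasmid in strain YBZ-1 co-expressed Pumilio-1 PUF domain libraries, randomized at the three base-contacting residues of each repeat, with matching RNA elements; the strain carries a LexA–MS2 coat fusion and a HIS3 reporter. After four days on SC-Leu (input) or SC-Leu-His + 0.5 mM 3-AT (selection), the repeat regions were PCR-amplified and Illumina-sequenced. The interaction score is the log change in variant frequency from input to selection, using log2 and a pseudocount of 1 where absent.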
# PUM1 PUF domain R1-RKR = PUM1 PUF domain R1-RKR (Homo sapiens, UniProt Q14671 828-1176, S863R;R864K;Q867R)
# How it was run: as §1
# PUM1 PUF domain R1-KRA = PUM1 PUF domain R1-KRA (Homo sapiens, UniProt Q14671 828-1176, S863K;Q867A)
# How it was run: as §1
# PUM1 PUF domain R4-HHN = PUM1 PUF domain R4-HHN (Homo sapiens, UniProt Q14671 828-1176, N971H;Q975N)
# How it was run: as §1
# PUM1 PUF domain R4-SRN = PUM1 PUF domain R4-SRN (Homo sapiens, UniProt Q14671 828-1176, N971S;H972R;Q975N)
# How it was run: as §1
# PUM1 PUF domain R7-KYF = PUM1 PUF domain R7-KYF (Homo sapiens, UniProt Q14671 828-1176, S1079K;N1080Y;E1083F)
# How it was run: as §1
# PUM1 PUF domain R5-RQQ = PUM1 PUF domain R5-RQQ (Homo sapiens, UniProt Q14671 828-1176, C1007R;R1008Q)
# How it was run: as §1
# PUM1 PUF domain R3-DYG = PUM1 PUF domain R3-DYG (Homo sapiens, UniProt Q14671 828-1176, C935D;R936Y;Q939G)
# How it was run: as §1
# PUM1 PUF domain R7-GCD = PUM1 PUF domain R7-GCD (Homo sapiens, UniProt Q14671 828-1176, S1079G;N1080C;E1083D)
# How it was run: as §1
# PUM1 PUF domain R3-YRA = PUM1 PUF domain R3-YRA (Homo sapiens, UniProt Q14671 828-1176, C935Y;Q939A)
# How it was run: as §1
# PUM1 PUF domain R3-FCA = PUM1 PUF domain R3-FCA (Homo sapiens, UniProt Q14671 828-1176, C935F;R936C;Q939A)
# How it was run: as §1
# PUM1 PUF domain R3-LRE = PUM1 PUF domain R3-LRE (Homo sapiens, UniProt Q14671 828-1176, C935L;Q939E)
# How it was run: as §1
# PUM1 PUF domain R4-PRQ = PUM1 PUF domain R4-PRQ (Homo sapiens, UniProt Q14671 828-1176, N971P;H972R)
# How it was run: as §1
# PUM1 PUF domain R5-RYC = PUM1 PUF domain R5-RYC (Homo sapiens, UniProt Q14671 828-1176, C1007R;R1008Y;Q1011C)
# How it was run: as §1
# PUM1 PUF domain R5-DRR = PUM1 PUF domain R5-DRR (Homo sapiens, UniProt Q14671 828-1176, C1007D;Q1011R)
# How it was run: as §1
# PUM1 PUF domain R6-LYL = biological target: T1, PUM1 PUF domain R6-LYL (Homo sapiens, UniProt Q14671 828-1176, N1043L;Q1047L)
# T1 sequence: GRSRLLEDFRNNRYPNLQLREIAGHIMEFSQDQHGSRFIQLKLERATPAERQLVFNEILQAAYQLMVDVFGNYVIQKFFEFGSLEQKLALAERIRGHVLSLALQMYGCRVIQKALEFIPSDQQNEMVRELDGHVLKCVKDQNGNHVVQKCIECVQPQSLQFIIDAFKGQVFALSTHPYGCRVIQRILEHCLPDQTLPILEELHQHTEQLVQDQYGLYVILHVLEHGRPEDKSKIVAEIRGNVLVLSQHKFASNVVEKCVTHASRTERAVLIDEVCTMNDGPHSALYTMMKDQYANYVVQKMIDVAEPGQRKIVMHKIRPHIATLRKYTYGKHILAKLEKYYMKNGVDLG
# How it was run: as §1
# PUM1 PUF domain R6-GWQ = biological target: T2, PUM1 PUF domain R6-GWQ (Homo sapiens, UniProt Q14671 828-1176, N1043G;Y1044W)
# T2 sequence: T1 sequence with L216G, Y217W, L220Q
# How it was run: as §1
# PUM1 PUF domain R5-TFY = PUM1 PUF domain R5-TFY (Homo sapiens, UniProt Q14671 828-1176, C1007T;R1008F;Q1011Y)
# How it was run: as §1
# PUM1 PUF domain R6-IYE = biological target: T3, PUM1 PUF domain R6-IYE (Homo sapiens, UniProt Q14671 828-1176, N1043I;Q1047E)
# T3 sequence: T1 sequence with L216I, L220E
# How it was run: as §1
# PUM1 PUF domain R6-EWK = biological target: T4, PUM1 PUF domain R6-EWK (Homo sapiens, UniProt Q14671 828-1176, N1043E;Y1044W;Q1047K)
# T4 sequence: T1 sequence with L216E, Y217W, L220K
# How it was run: as §1
sequence,measurement,setting,value
GGCUAGAACUAGUGGAUCCCCCGGCGCCCGGCGGCUCGAGCCCGGGUAAGCGUAAAUAGUCUGCAUGCCGCCGGGCGCCAUGCCUGCAGGUCGACUCUAGAAAACAUG,binding signal,PUM1 PUF domain R8-KWN,2.89 log2 enrichment (interaction score)
GGCUAGAACUAGUGGAUCCCCCGGCGCCCGGCGGCUCGAGCCCGGGUAAGUGUAAAUUGUCUGCAUGCCGCCGGGCGCCAUGCCUGCAGGUCGACUCUAGAAAACAUG,binding signal,PUM1 PUF domain R1-RKR,3.15 log2 enrichment (interaction score)
GGCUAGAACUAGUGGAUCCCCCGGCGCCCGGCGGCUCGAGCCCGGGUAAGUGUAAAUCGUCUGCAUGCCGCCGGGCGCCAUGCCUGCAGGUCGACUCUAGAAAACAUG,binding signal,PUM1 PUF domain R1-RKR,3.04 log2 enrichment (interaction score)
same,binding signal,PUM1 PUF domain R1-KRA,5.03 log2 enrichment (interaction score)
GGCUAGAACUAGUGGAUCCCCCGGCGCCCGGCGGCUCGAGCCCGGGUAAGUGUAUAUAGUCUGCAUGCCGCCGGGCGCCAUGCCUGCAGGUCGACUCUAGAAAACAUG,binding signal,PUM1 PUF domain R4-HHN,6.48 log2 enrichment (interaction score)
same,binding signal,PUM1 PUF domain R4-SRN,0.7 log2 enrichment (interaction score)
GGCUAGAACUAGUGGAUCCCCCGGCGCCCGGCGGCUCGAGCCCGGGUAAGUCUAAAUAGUCUGCAUGCCGCCGGGCGCCAUGCCUGCAGGUCGACUCUAGAAAACAUG,binding signal,PUM1 PUF domain R7-KYF,6.02 log2 enrichment (interaction score)
GGCUAGAACUAGUGGAUCCCCCGGCGCCCGGCGGCUCGAGCCCGGGUAAGUGUGAAUAGUCUGCAUGCCGCCGGGCGCCAUGCCUGCAGGUCGACUCUAGAAAACAUG,binding signal,PUM1 PUF domain R5-RQQ,1.47 log2 enrichment (interaction score)
GGCUAGAACUAGUGGAUCCCCCGGCGCCCGGCGGCUCGAGCCCGGGUAAGUAUAAAUAGUCUGCAUGCCGCCGGGCGCCAUGCCUGCAGGUCGACUCUAGAAAACAUG,binding signal,PUM1 PUF domain R7-KYF,3.75 log2 enrichment (interaction score)
GGCUAGAACUAGUGGAUCCCCCGGCGCCCGGCGGCUCGAGCCCGGGUAAGUGUAAUUAGUCUGCAUGCCGCCGGGCGCCAUGCCUGCAGGUCGACUCUAGAAAACAUG,binding signal,PUM1 PUF domain R3-DYG,1.49 log2 enrichment (interaction score)
GGCUAGAACUAGUGGAUCCCCCGGCGCCCGGCGGCUCGAGCCCGGGUAAGUUUAAAUAGUCUGCAUGCCGCCGGGCGCCAUGCCUGCAGGUCGACUCUAGAAAACAUG,binding signal,PUM1 PUF domain R7-GCD,3.51 log2 enrichment (interaction score)
GGCUAGAACUAGUGGAUCCCCCGGCGCCCGGCGGCUCGAGCCCGGGUAAGUGUAAGUAGUCUGCAUGCCGCCGGGCGCCAUGCCUGCAGGUCGACUCUAGAAAACAUG,binding signal,PUM1 PUF domain R3-YRA,5.09 log2 enrichment (interaction score)
same,binding signal,PUM1 PUF domain R3-FCA,5.61 log2 enrichment (interaction score)
same,binding signal,PUM1 PUF domain R3-LRE,3.1 log2 enrichment (interaction score)
GGCUAGAACUAGUGGAUCCCCCGGCGCCCGGCGGCUCGAGCCCGGGUAAGUGUACAUAGUCUGCAUGCCGCCGGGCGCCAUGCCUGCAGGUCGACUCUAGAAAACAUG,binding signal,PUM1 PUF domain R4-PRQ,3.53 log2 enrichment (interaction score)
GGCUAGAACUAGUGGAUCCCCCGGCGCCCGGCGGCUCGAGCCCGGGUAAGUGUUAAUAGUCUGCAUGCCGCCGGGCGCCAUGCCUGCAGGUCGACUCUAGAAAACAUG,binding signal,PUM1 PUF domain R5-RYC,4.89 log2 enrichment (interaction score)
same,binding signal,PUM1 PUF domain R5-RQQ,5.69 log2 enrichment (interaction score)
same,binding signal,PUM1 PUF domain R5-DRR,2.64 log2 enrichment (interaction score)
GGCUAGAACUAGUGGAUCCCCCGGCGCCCGGCGGCUCGAGCCCGGGUAAGUGAAAAUAGUCUGCAUGCCGCCGGGCGCCAUGCCUGCAGGUCGACUCUAGAAAACAUG,binding signal,PUM1 PUF domain R6-LYL,3.54 log2 enrichment (interaction score)
GGCUAGAACUAGUGGAUCCCCCGGCGCCCGGCGGCUCGAGCCCGGGUAAGUGUAAAUAGUCUGCAUGCCGCCGGGCGCCAUGCCUGCAGGUCGACUCUAGAAAACAUG,binding signal,PUM1 PUF domain R3-YRA,0.87 log2 enrichment (interaction score)
same,binding signal,PUM1 PUF domain R8-KWN,2.44 log2 enrichment (interaction score)
same,binding signal,PUM1 PUF domain R3-DYG,3.9 log2 enrichment (interaction score)
same,binding signal,PUM1 PUF domain R5-RYC,3.48 log2 enrichment (interaction score)
same,binding signal,PUM1 PUF domain R6-GWQ,5.78 log2 enrichment (interaction score)
same,binding signal,PUM1 PUF domain R5-TFY,2.23 log2 enrichment (interaction score)
same,binding signal,PUM1 PUF domain R6-IYE,2.5 log2 enrichment (interaction score)
same,binding signal,PUM1 PUF domain R6-LYL,2.24 log2 enrichment (interaction score)
same,binding signal,PUM1 PUF domain R4-SRN,3.38 log2 enrichment (interaction score)
GGCUAGAACUAGUGGAUCCCCCGGCGCCCGGCGGCUCGAGCCCGGGUAAGGGUAAAUAGUCUGCAUGCCGCCGGGCGCCAUGCCUGCAGGUCGACUCUAGAAAACAUG,binding signal,PUM1 PUF domain R8-KWN,2.68 log2 enrichment (interaction score)
GGCUAGAACUAGUGGAUCCCCCGGCGCCCGGCGGCUCGAGCCCGGGUAAGUGGAAAUAGUCUGCAUGCCGCCGGGCGCCAUGCCUGCAGGUCGACUCUAGAAAACAUG,binding signal,PUM1 PUF domain R6-EWK,2.84 log2 enrichment (interaction score)
GGCUAGAACUAGUGGAUCCCCCGGCGCCCGGCGGCUCGAGCCCGGGUAAGUGUCAAUAGUCUGCAUGCCGCCGGGCGCCAUGCCUGCAGGUCGACUCUAGAAAACAUG,binding signal,PUM1 PUF domain R5-RYC,4.73 log2 enrichment (interaction score)
same,binding signal,PUM1 PUF domain R5-RQQ,5.36 log2 enrichment (interaction score)
same,binding signal,PUM1 PUF domain R5-DRR,3.48 log2 enrichment (interaction score)

# — paper PMC8384837, “Expanding the binding specificity for RNA recognition by a PUF domain”
